Only some compounds are listed: those with a hit (about 4.6% of all), similar ones and a draw of the others.
hgDAF12 agonist: activates the H. glycines DAF-12 receptor ligand-binding domain. HEK293 GAL4-hgDAF12 UAS-luciferase reporter, agonist luminescence; normalized to butyrate control. actives 1.8% (n = 370,000). activation, % at 6.8 µM;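 active = activation above a cutoff set at the mean of all screened compounds plus 3 SD, cut at about 10% in these data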;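 also: 0% = DMSO wells and 100% = sodium butyrate wells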
DAX1 inh-1: NR0B1 (DAX1) inhibition; HEK293 Gal4-DAX1 luciferase reporter, luminescence; inhibition, % at 6.75 µM; actives 0.99% (n = 340,000); AID 504766;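 active = inhibition above the mean over all tested compounds plus 3 SD, cut at about 4.2% in these data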;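 also: 0% = DAX1-transfected cells with DMSO and 100% = empty-vector control cells with DMSO; inhibition shows as a rise in luminescence from relieved DAX1 repression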
DAX1 inh-2: blocks DAX1 repression of SF-1 activated StAR promoter. HEK293T StAR-luciferase reporter, SF-1/DAX-1 repression relief. inhibition, % at 6.8 µM. AID 652010. actives 1.1% (n = 370,000);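 active = inhibition above the mean over all tested compounds plus 3 SD, cut at about 3.6% in these data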;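 also: 0% = DAX-1 cells with DMSO and 100% = cells lacking DAX-1 with DMSO; higher inhibition means more luminescence from relief of DAX-1 repression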
hcDAF-12 act: H. contortus DAF-12 activation, primary screen. HEK293 hcDAF-12 lit1-tk-luc reporter, luminescence; 0% DMSO, 100% Δ7-dafachronic acid. activation, % at 6.8 µM. actives 1.4% (n = 370,000);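 active = activation above the mean of all tested compounds plus 3 SD, cut at about 5.5% in these data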;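 also: 100% = response to 3 µM Δ7-dafachronic acid high control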
ssDAF-12 act: S. stercoralis DAF-12 activation, primary screen; HEK293 ssDAF-12/GRIP1 lit1-tk-luc reporter, luminescence; % of 3 µM dafachronic acid response; activation, % at 6.8 µM; actives 1% (n = 370,000);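 active = activation above the mean over all tested compounds plus 3 SD, cut at about 0.9% in these data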;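 also: 0% = DMSO-only wells and 100% = 3 µM delta7-dafachronic acid wells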
Wee1 stabilizer: inhibitors of human Wee1 degradation; HeLa Luc-Wee1K328M stability, luciferase luminescence; 100% = proteasome inhibitor MG132 effect; reporter increase, % at 5 µM; actives 1.2% (n = 220,000); P30291;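 active = activation above the mean of all tested compounds plus 3 SD, set per screening run, cut at about 8.8% in these data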;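 also: cells exposed to compound for 20 h before luminescence read; 0% = DMSO alone and 100% = MG132 at 30 µM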
The depositor's hits bear a star.

How did C/C(N)=C(/C#N)C(=O)CSc1nn(-c2ccc(Cl)cc2)c(=S)s1 do in these assays?
hgDAF12 agonist: 10*; DAX1 inh-1: 2; DAX1 inh-2: 2; hcDAF-12 act: 0; ssDAF-12 act: -1; Wee1 stabilizer: 0

How did CC(Sc1nnc(COc2ccccc2)n1Cc1ccccc1)C(=O)O (configuration not stated) do in these assays?
hgDAF12 agonist: 0; DAX1 inh-1: 1; DAX1 inh-2: 1; hcDAF-12 act: 0; ssDAF-12 act: 0.9*; Wee1 stabilizer: -3

Results for COc1ccc(Cl)cc1NC(=O)CN(C)CC(=O)Nc1c(C)n(C)n(-c2ccccc2)c1=O ?
hgDAF12 agonist: 5; DAX1 inh-1: 0; DAX1 inh-2: -3; hcDAF-12 act: -1; ssDAF-12 act: -1

What do the screens show for `C[C@@H]1CN([C@H](C)CO)C(=O)c2cc(-c3ccccc3)cnc2O[C@@H]1CN(C)C(=O)C1CCOCC1`?
hgDAF12 agonist: -1; DAX1 inh-1: 0; DAX1 inh-2: 0; hcDAF-12 act: 0; ssDAF-12 act: -1

How did CCOC(=O)c1c(Nc2ccc(OC)cc2)n[nH]c1C do in these assays?
hgDAF12 agonist: 8; DAX1 inh-2: 4.3*; hcDAF-12 act: 1; ssDAF-12 act: 0

How did O=C(N/N=C/c1ccc(Cl)cc1Cl)c1ccncc1 do in these assays?
hgDAF12 agonist: 3; DAX1 inh-1: 1; DAX1 inh-2: -1; hcDAF-12 act: -2; ssDAF-12 act: -1

Results for N/C(=N/OC(=O)c1cccc([N+](=O)[O-])c1)c1cccc([N+](=O)[O-])c1 ?
hgDAF12 agonist: 1; DAX1 inh-1: -1; DAX1 inh-2: 0; hcDAF-12 act: -2; ssDAF-12 act: -2; Wee1 stabilizer: -2

How did N#Cc1c(C#N)c(SSc2c(C#N)c(C#N)c(N)n2-c2ccccc2)n(-c2ccccc2)c1N do in these assays?
hgDAF12 agonist: 2; DAX1 inh-1: 1; DAX1 inh-2: 0; hcDAF-12 act: -2; ssDAF-12 act: -1

Results for COC(=O)[C@]12CCCCC=C1N(Cc1ccc(OC)cc1)C(=O)[C@@H]2CC(=O)N1CCCCC1 ?
hgDAF12 agonist: 3; DAX1 inh-2: -2; hcDAF-12 act: -3; ssDAF-12 act: -1

Results for CCCCN1CCN(C(=O)C2CCCN(C(=O)c3ccc4c(c3)NC(=O)CS4)C2)CC1 (configuration not stated) ?
hgDAF12 agonist: 5; DAX1 inh-2: 0; hcDAF-12 act: -2; ssDAF-12 act: -1

How did NC(=NCc1ccccc1)NC(=O)OCc1ccccc1 do in these assays?
hgDAF12 agonist: 4; DAX1 inh-2: 2; hcDAF-12 act: 0; ssDAF-12 act: -1

Results for O=C(N=Nc1c(O)[nH]c2ccccc12)c1ccc2c(c1)OCO2 ?
hgDAF12 agonist: 13*; DAX1 inh-1: 0; DAX1 inh-2: 3; hcDAF-12 act: 5; ssDAF-12 act: 0; Wee1 stabilizer: 3

Results for O=C(CSc1nc(-c2ccccc2)c(-c2ccccc2)o1)NCCCO ?
hgDAF12 agonist: -1; DAX1 inh-1: 0; DAX1 inh-2: -1; hcDAF-12 act: 1; ssDAF-12 act: -1

How did COc1ccc(-c2nc(C#N)c(NCCN(C)C)o2)cc1 do in these assays?
hgDAF12 agonist: 2; DAX1 inh-1: 0; DAX1 inh-2: 0; hcDAF-12 act: 0; ssDAF-12 act: -1; Wee1 stabilizer: 9.1*

Results for C/C(=N\NC(=O)c1nn(C)cc1Br)c1cccc(NC(=O)C(C)(C)C)c1 ?
hgDAF12 agonist: 8; DAX1 inh-1: 4; DAX1 inh-2: 1; hcDAF-12 act: 0; ssDAF-12 act: 0; Wee1 stabilizer: -2

Results for NC(=O)NC(=O)COC(=O)c1ccc2noc(-c3ccccc3)c2c1 ?
hgDAF12 agonist: 12*; DAX1 inh-1: -1; DAX1 inh-2: 1; hcDAF-12 act: 2; ssDAF-12 act: 0

What do the screens show for `Cc1cccc(NC(=O)C2CC3CCC2C3)c1C` (configuration not stated)?
hgDAF12 agonist: 2; DAX1 inh-1: 0; DAX1 inh-2: 1; hcDAF-12 act: -2; ssDAF-12 act: -1
